The values below come from ChEMBL document CHEMBL3988442, “University of Dundee, Small-Polar-MMV Screening Library” (2021).

“And” between values parts separate entries of the source, which are not always exact repeats. Identical values can stand only once. For some assays here: Potency and affinity values are given separately.

Design in all cases: scale not given: direction of the effect not stated beside the values
For assay [1], the target named is Protein translocase subunit SecA (Escherichia coli (strain K12)) (UniProt P10408). Description: Assay to Identify E. coli SecA ATPase Inhibitors. The format is functional. As to conditions: 30 µM.
The target in assay [2] is T1, Ubiquitin-activating enzyme e1, putative (Leishmania donovani (strain BPK282A1)) (UniProt E9BSI1).
T1 sequence (whole entry): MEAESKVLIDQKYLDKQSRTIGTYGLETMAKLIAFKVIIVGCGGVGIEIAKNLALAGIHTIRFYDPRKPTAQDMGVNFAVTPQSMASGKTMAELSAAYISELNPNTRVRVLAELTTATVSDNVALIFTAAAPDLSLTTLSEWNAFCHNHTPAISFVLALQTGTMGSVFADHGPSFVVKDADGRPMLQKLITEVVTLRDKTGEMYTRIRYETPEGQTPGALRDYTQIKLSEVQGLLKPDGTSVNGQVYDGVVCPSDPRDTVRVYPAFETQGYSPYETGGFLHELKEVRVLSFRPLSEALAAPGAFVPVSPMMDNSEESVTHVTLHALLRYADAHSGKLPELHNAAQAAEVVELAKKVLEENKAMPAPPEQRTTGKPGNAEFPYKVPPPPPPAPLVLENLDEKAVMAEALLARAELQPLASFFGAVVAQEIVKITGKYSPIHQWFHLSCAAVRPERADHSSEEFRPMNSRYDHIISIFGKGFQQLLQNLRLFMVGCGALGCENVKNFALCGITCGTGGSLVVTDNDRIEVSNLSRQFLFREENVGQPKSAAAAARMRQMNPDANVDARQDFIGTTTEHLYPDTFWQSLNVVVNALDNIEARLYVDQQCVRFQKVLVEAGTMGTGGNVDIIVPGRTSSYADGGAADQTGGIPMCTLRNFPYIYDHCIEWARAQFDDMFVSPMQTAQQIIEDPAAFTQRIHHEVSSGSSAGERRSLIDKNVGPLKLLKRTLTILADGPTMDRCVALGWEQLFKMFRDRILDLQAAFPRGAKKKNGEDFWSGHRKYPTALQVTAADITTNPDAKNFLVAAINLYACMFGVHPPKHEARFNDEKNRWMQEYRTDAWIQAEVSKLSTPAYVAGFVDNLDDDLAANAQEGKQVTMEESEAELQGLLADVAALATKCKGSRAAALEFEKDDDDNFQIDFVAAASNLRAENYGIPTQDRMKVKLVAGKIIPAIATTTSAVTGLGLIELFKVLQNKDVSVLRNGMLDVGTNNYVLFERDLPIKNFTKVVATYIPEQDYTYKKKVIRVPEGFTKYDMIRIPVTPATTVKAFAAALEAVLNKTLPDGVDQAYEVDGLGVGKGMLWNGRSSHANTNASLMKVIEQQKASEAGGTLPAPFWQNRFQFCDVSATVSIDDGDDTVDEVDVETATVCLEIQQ
Briefly: Leishmania donovani Ubiquitin Activating Enzyme (LdE1). Type of assay: functional. As to conditions: 30 µM.

Assay [3] deals with AMP-activated protein kinase, AMPK (Homo sapiens) (UniProt P54646+O43741+P54619+Q9UGJ0+Q9Y478+Q13131+Q9UGI9). Description: AMP-dependent Kinase enzyme assay. An in vitro enzyme assay that detects ADP turnover that is directly proportional to AMPK activity. This uses naive AMPK that is activated during the assay with MK-8722. Type of assay: functional. As to conditions: 30 µM.

The target of assay [4] is Sialic acid-binding Ig-like lectin 9 (Homo sapiens) (UniProt Q9Y336). Briefly: Hs-Siglec9 ALPHAscreen SOP 20170721. As to conditions: 10 µM. (In general: Alpha assays give light when donor and acceptor beads are brought close together.)
Assay [5] concerns Trypanosoma cruzi. Briefly: Trypanosoma cruzi phosphomannomutase and mannose-1-phosphate guanylyltransferase assay. The format is functional. As to conditions: 10 µM.
The target of assay [6] is T2, Arginase-2, mitochondrial (Homo sapiens) (UniProt P78540).
T2 sequence (whole entry): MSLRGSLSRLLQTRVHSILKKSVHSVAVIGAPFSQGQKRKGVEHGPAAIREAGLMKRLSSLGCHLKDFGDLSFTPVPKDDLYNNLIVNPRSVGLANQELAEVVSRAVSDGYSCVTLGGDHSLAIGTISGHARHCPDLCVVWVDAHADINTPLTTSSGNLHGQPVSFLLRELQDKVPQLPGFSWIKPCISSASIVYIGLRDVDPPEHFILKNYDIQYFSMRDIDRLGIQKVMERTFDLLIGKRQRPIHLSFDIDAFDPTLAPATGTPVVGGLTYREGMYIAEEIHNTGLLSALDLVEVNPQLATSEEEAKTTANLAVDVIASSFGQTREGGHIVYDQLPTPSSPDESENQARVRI
Briefly: in vitro enzyme assay to detect the production of urea directly proportional to the activity of Arginase II. Also: in the data most compounds retested in dose-response had high values. Type of assay: functional. As to conditions: 33.3 µM.

For assay [7], the target named is T3, Proteasome subunit beta (Trypanosoma cruzi) (UniProt O96673).
T3 sequence (whole entry): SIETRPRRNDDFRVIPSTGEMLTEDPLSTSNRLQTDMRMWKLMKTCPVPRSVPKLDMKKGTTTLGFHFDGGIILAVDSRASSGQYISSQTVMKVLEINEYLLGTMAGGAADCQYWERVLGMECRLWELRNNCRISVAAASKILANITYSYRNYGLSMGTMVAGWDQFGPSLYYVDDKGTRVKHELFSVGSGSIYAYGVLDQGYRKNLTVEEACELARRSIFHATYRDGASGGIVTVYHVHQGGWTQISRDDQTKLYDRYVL
Briefly: Trypanosoma cruzi proteasome chymotrypsin-like activity (TcProtChymo) assay. Also: in the data most compounds retested in dose-response had high values. The format is functional. As to conditions: 9.37 µM.

The species named for assay [8] is Homo sapiens. Description: To identify inhibition of the IFN signalling (Jak-Stat) pathway via expression of an eGFP reporter gene under the control of an IFN-stimulated response element (ISRE) containing MxA promoter. Type of assay: functional. As to conditions: 30 µM. Background: Reporter assays use an easily measured gene product as a stand-in for the process of interest.

For assay [9], the target named is T4, Tyrosyl-tRNA synthetase, putative (Trypanosoma cruzi (strain CL Brener)) (UniProt Q4DSP6).
T4 sequence (whole entry): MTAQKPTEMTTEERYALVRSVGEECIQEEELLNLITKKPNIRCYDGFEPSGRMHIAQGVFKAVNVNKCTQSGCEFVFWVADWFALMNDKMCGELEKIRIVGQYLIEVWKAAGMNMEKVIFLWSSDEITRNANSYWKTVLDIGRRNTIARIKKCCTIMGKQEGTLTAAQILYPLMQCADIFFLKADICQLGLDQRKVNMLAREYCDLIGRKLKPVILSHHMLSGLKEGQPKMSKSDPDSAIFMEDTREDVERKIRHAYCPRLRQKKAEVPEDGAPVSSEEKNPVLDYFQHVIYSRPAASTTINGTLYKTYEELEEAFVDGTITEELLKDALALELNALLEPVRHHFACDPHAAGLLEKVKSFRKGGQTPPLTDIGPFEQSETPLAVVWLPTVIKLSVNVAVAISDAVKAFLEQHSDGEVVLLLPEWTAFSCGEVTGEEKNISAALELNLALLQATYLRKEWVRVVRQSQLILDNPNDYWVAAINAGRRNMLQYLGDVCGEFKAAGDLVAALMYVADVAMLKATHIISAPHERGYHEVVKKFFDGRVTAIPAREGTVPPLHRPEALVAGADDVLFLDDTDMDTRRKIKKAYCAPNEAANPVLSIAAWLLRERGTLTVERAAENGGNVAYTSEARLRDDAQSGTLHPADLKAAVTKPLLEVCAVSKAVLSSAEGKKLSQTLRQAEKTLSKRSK
Briefly: Trypanosoma cruzi tyrosyl tRNA synthetase (TcYRS) _High Tyrosine SOP. Also: in the data most compounds retested in dose-response had high values. As to conditions: 30 µM. Type of assay: functional.

Assay [10] concerns the target T4, Tyrosyl-tRNA synthetase, putative (Trypanosoma cruzi (strain CL Brener)). Briefly: Trypanosoma cruzi tyrosyl tRNA synthetase (TcYRS) SOP. The format is functional. As to conditions: 30 µM.
In assay [11] the target is Chromo domain-containing protein 1 (Saccharomyces cerevisiae (strain ATCC 204508 / S288c) (Baker's yeast)) (UniProt P32657). Briefly: ScCHD-1 Enzyme Inhibition Assay. Also: in the data most compounds retested in dose-response had high values. Type of assay: functional. As to conditions: 30 µM.
The subject of assay [12] is N/A. Briefly: Trypanosoma cruzi proteasome luciferase counter-screen. The format is functional. As to conditions: 9.37 µM. (In general: A counterscreen serves to expose hits that act by an unwanted route or on another target.)

Protein translocase subunit SecA (Escherichia coli (strain K12)), sequence (P10408 whole entry): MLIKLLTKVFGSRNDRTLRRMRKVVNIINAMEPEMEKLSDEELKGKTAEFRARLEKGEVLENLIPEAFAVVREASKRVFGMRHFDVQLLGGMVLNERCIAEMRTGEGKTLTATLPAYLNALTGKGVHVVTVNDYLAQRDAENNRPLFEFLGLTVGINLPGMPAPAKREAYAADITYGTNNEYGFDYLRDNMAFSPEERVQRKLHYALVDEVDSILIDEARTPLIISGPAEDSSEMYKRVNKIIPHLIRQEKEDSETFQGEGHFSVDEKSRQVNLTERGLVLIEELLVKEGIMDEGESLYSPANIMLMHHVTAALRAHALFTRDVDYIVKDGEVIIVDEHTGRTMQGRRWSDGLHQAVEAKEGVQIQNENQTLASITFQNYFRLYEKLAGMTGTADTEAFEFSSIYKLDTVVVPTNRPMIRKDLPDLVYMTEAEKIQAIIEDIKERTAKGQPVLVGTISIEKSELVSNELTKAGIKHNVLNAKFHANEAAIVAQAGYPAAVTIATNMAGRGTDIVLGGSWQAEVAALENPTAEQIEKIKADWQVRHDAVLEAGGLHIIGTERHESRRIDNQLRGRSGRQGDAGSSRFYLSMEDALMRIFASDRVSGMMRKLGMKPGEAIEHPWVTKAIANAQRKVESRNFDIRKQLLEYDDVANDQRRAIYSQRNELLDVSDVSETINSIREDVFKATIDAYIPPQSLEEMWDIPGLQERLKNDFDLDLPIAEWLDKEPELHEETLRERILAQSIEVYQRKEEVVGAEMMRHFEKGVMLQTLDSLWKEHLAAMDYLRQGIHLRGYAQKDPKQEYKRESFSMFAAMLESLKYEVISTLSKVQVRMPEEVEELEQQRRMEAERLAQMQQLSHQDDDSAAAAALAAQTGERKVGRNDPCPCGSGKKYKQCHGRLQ
Sialic acid-binding Ig-like lectin 9 (Homo sapiens), sequence (Q9Y336 whole entry): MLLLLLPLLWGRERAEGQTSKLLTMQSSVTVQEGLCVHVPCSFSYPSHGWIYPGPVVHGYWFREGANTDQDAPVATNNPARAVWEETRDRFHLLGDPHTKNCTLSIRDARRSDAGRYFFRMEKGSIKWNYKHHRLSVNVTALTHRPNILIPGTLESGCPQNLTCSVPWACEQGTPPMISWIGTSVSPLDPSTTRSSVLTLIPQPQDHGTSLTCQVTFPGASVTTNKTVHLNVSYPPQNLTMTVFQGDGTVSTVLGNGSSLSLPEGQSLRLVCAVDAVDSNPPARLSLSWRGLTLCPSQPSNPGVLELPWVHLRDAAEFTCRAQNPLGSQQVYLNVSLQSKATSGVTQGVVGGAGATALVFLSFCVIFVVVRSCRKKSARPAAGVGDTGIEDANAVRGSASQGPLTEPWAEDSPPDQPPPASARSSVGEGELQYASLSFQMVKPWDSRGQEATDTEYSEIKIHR
Chromo domain-containing protein 1 (Saccharomyces cerevisiae (strain ATCC 204508 / S288c) (Baker's yeast)), sequence (P32657 whole entry, the tested form may be a part): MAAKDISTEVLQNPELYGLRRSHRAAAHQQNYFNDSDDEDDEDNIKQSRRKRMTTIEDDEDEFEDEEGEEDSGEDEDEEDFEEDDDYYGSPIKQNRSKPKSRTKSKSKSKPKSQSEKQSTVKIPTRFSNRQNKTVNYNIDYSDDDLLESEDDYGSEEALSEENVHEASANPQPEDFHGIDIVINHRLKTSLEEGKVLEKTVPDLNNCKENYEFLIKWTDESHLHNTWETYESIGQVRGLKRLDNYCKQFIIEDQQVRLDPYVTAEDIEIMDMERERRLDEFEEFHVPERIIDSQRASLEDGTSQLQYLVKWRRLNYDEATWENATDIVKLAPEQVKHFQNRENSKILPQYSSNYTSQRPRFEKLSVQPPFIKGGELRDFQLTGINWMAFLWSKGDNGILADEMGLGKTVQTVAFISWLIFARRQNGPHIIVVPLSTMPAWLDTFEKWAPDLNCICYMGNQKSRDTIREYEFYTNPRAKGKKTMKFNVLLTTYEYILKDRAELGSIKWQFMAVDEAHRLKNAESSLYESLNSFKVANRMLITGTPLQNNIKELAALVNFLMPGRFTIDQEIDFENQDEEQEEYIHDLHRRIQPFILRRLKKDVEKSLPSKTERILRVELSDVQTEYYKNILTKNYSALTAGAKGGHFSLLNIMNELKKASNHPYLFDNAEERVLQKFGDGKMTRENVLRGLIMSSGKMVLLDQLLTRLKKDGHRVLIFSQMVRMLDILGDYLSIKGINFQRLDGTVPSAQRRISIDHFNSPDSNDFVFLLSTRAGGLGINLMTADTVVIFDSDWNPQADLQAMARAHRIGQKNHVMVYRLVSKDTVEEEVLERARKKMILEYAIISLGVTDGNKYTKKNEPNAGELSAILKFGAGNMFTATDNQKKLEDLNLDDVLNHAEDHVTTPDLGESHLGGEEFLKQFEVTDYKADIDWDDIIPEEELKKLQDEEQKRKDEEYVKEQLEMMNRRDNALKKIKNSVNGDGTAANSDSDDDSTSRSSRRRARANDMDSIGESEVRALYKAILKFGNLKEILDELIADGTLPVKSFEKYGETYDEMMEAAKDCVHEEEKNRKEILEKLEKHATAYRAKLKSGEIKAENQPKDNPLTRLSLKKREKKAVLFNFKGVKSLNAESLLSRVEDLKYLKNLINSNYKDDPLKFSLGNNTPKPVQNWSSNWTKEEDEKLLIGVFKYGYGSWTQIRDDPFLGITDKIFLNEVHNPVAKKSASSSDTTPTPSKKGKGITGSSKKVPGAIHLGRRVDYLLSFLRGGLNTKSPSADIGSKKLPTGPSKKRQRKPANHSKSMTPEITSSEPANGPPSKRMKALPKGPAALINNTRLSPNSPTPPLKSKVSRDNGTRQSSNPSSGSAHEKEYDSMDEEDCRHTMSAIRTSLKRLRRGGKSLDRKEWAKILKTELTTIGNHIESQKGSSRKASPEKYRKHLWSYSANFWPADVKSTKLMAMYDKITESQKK

For `Cc1cc(C)n(C2CN(CC(=O)NC3CCOCC3)C2)n1`, the Percent Effect in assay [1] is -6.74%; in assay [2] it was 6.33%; in assay [3], 6.98%; in [4], 1.96%; in assay [5] it was -1.33%; in [6] it was -1.94%. Besides, the Percent Effect was 9.26% in [7]; 10.4% in assay [8]; 8.33% in assay [9]; 15.2% in [10]; -15% in [11].
Consider `COCc1nc2cc(NCc3ccc(C)o3)ccc2o1`, for which the Percent Effect was -4.96% in assay [1]; 13.5% in assay [2]; -42.7% in [3]; 8.51% in [4]; 6.05% in assay [5]; 37.1% in assay [6]. The Percent Effect in assay [7] was 14.3%; in assay [8], -1.74%; in assay [9], 13.9%; in assay [10], 15.8%; in assay [11], -2.51%.
With `CCC1=N[C@@]2(CC[C@@H]3CN(Cc4ccc(Cl)cc4)C[C@@H]32)C(=O)N1C`, the Percent Effect is -4.15% in assay [1]; 2.7% in assay [2]; 3.53% in assay [3]; 4.31% in [4]; -0.0978% in [5]; -13.1% in assay [6]. Besides, the Percent Effect in [7] was found to be 16.4%; in [8], 14.7%; in assay [9], 0%; in [10], 2.56%; in assay [11], 2.84%.
With `O=C(C1=CCCC1)N1C[C@@H]2COC[C@]2(COc2cccnc2)C1`, the Percent Effect in assay [1] is -2.49%; in [2] it was 2.7%; in assay [3] it was 7.33%; in [4] it was 5.37%; in assay [5] it was -1.27%; in assay [6] it was 5.41%. Besides, the Percent Effect in [12] was 7.45% and 8.06%; in assay [8], 0.513%; in [9], 0%; in assay [10], -2.56%; in assay [11] it was 4.29%.
As to `Cc1ccsc1CN(CCN(C)C)Cc1ccccn1`, the Percent Effect is -5.5% in assay [1]; 4.17% in [2]; -16.2% in assay [3]; 21.2% in [4]; 5.15% in assay [5]; 18.5% in assay [6]. Further, the Percent Effect in assay [7] was 11.1%; in assay [8] it was -4.45%; in assay [9], 7.37%; in assay [10], 15.4%; in [11] it was -9.23%.
`CNS(=O)(=O)c1cccc(C(C)NCc2cccc(OC)c2)c1` (stereo not given): the Percent Effect in assay [1] is -3.08%; in assay [2], -5.41%; in [3], 4.16%; in [4] it was -2.94%; in assay [5] it was -4.3%; in assay [6] it was -0.417%. Besides, the Percent Effect in [7] is 4.31%; in assay [8] it was 11.2%; in assay [9], 0%; in assay [10], -8.54%; in assay [11], -3.26%.
In the case of `CCN1CCC(CNC(=O)C2(c3cccc(C)c3)CC2)C1` (stereo not given), the Percent Effect is -2.88% in [1]; -1.27% in assay [2]; 6.26% in assay [3]; 2.04% in [4]; -7.69% in [5]; 5.81% in assay [6]. The Percent Effect was 10.1% in assay [7]; 13.3% in assay [8]; 11.5% in [9]; 15.2% in assay [10]; -11.4% in assay [11].
`CCOc1ccc(C2CC(=O)Nc3c2c(=O)nc2sccn32)cc1` (stereo not given): the Percent Effect in assay [1] is -6.79%; in assay [2] it was 17.3%; in [3] it was -2.62%; in assay [4] it was 8.5%; in [5] it was 1.97%; in assay [6], -6.51%. Besides, the Percent Effect in [7] was 9.06%; in assay [8] it was 7.35%; in assay [9], 4.23%; in [10] it was 7.69%; in assay [11], -13.3%.
For `Cc1nc(CN2CCCN(CC(=O)Nc3cccnc3)CC2)no1`, the Percent Effect in assay [1] was -3.59%; in assay [2], 18.2%; in [3], 4.53%; in assay [4] it was -8.79%; in assay [5] it was -0.294%; in assay [6], 4.84%. Further, the Percent Effect is 15.2% and 14.2% in [12]; 23.7% in [8]; 5.71% in assay [9]; 9.41% in [10]; -14% in assay [11].
As for `Cc1nc(N2CCOCC2)nc2c1CCN(Cc1cccnc1)CC2`, the Percent Effect is -2.77% in assay [1]; 0% in assay [2]; 0.954% in assay [3]; 7.94% in assay [4]; -3.28% in assay [5]; -56.8% in assay [6]. Also, the Percent Effect is 3.08% in [7]; -25.6% in [8]; 7.29% in [9]; -2.5% in [10]; -17.8% in assay [11].
